VP16 counter – Gal4-VP16 reporter inhibition counter-screen | Drosophila S2 Gal4-VP16 UAS-luciferase, luminescence, 20 h | Potency, µM (titrated, usually from 53.6 µM), most hits filed as inhibitors | 310,000 compounds, 3.5% hits | AID 2546;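 note: Gal4-VP16 expression switched on by copper sulfate through the metallothionein promoter; nearly all actives have a fitted effect of over 50% in size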
CtBP-E1A inh – inhibitors of CtBP/E1A interaction; AlphaScreen GST-E1A/His-CtBP binding, 1536-well; active compounds read low; activity change, % (concentration not given with the values); 340,000 compounds, 0.49% hits; AID 651724; in the data active = activity change below about -65%; inconclusive = mostly about -30% to -63%
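Steps: dispense buffer (Tris pH 8.0, NaCl 300 mM, TCEP 1 mM, BSA, Tween 20); add 5X protein mix (GST-E1A, His-CtBP, 125 nM each); pin 23 nL compound; 2 h at 37 °C, dark; add 5X beads (50 ug/mL); 1 h; read.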
PKM2 activator – increases activity of human pyruvate kinase M2. purified PKM2, Kinase-Glo ATP luminescence, activation; response scale: 0% is enzyme alone, no compound. 260,000 compounds, 0.34% hits. Potency, µM (titrated, usually from 57.5 µM), most hits filed as activators. AID 1631; note: nearly all actives have a fitted effect of over 55% in size
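Purified hPK-M2 (>95% pure) converted ADP (0.1 mM final) to ATP with 0.5 mM PEP in 50 mM imidazole pH7.2, KCl, MgCl2, Tween 20, BSA; 1 h at room temperature. ATP detected by Kinase-Glo luminescence.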
Six1-Eya2 inh – blocks human Six1 binding to Eya2; 360,000 compounds, 0.56% hits; Q15475+O00167; AlphaScreen GST-Six1/His-Eya2 binding, biochemical; active compounds read low; AID 651725; activity change, % (no concentration beside the values); in the data active = activity change below about -65%; inconclusive = mostly about -30% to -63%
Target sequence (O00167 whole entry, looked up): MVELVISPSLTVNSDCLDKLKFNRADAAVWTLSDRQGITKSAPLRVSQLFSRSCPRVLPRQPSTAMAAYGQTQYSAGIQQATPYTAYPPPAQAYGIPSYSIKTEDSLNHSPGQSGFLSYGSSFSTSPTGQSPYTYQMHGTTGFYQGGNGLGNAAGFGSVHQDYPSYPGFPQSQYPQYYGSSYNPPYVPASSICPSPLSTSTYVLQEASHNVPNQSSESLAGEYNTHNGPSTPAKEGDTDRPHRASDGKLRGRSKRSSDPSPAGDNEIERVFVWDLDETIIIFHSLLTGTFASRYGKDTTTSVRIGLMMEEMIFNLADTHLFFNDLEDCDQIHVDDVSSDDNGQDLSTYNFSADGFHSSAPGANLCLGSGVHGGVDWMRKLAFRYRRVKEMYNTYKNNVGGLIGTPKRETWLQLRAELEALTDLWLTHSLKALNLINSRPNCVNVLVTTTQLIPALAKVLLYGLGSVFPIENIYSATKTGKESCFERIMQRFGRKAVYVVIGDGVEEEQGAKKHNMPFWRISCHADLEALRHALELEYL
Target sequence (Q15475 whole entry, looked up): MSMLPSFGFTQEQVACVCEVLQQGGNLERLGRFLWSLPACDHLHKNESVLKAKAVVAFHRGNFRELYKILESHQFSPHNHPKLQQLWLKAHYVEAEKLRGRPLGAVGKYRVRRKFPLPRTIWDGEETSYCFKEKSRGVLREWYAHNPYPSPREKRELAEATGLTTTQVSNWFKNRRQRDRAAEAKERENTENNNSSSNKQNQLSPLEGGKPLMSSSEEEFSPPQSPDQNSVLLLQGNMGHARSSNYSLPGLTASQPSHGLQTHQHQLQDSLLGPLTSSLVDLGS
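AlphaScreen with GST-Six1 and His-Eya2 (5X mix: 250 nM and 500 nM), glutathione donor and nickel acceptor beads; buffer 50 mM Tris pH 8.0, 300 mM NaCl, 1 mM TCEP; 1 h at 37 C in the dark.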
RORg inh – blocks mouse ROR gamma transcriptional activity | 310,000 compounds, 5.4% hits | Drosophila S2 Gal4-RORgamma UAS-luciferase reporter, 20 h | Potency, µM (series often up to 53.6 µM), hits mostly inhibitors; note: nearly all actives have a fitted effect of over 60% in size
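Drosophila Schneider cells stably carrying a metallothionein-driven Gal4 DBD–ROR gamma fusion and a UAS-Photinus luciferase reporter were exposed to compound for 1 hr, then induced with copper sulfate (700 uM final) for 20 hr at ambient temperature before luminescence reading.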
A number is an active result; [ ] = another dose, or the depositor's remark. Rows were chosen to be rich in hits. Some 5.6% of all compounds tested hit in one or more screens of this group. Unless noted, calls come from the whole dose curve; as a rule, active = well fitted curve in the direction sought with a large enough effect; inconclusive = small, poorly fitted or top-dose-only effect, or another doubt; inactive = no such curve, though single readings can be large; an effect the other way counts as inactive or inconclusive.

`N/C(Cc1ccc(Cl)cc1)=N\OC(=O)c1ccc2ccccc2c1` gave VP16 counter 20µM, CtBP-E1A inh inactive, PKM2 activator inactive, Six1-Eya2 inh inactive and RORg inh inactive.
CCS(=O)(=O)Nc1ccc(-c2cc(-c3ccccc3)c3cc(C)ccc3n2)cc1 was read as VP16 counter inactive, CtBP-E1A inh inactive, PKM2 activator inactive, Six1-Eya2 inh inactive and RORg inh inconclusive.
`CC(=O)Nc1ccc(S(=O)(=O)Oc2ccc(C(=S)N3CCC(O)CC3)cc2)cc1` gave VP16 counter 35µM, CtBP-E1A inh inactive, PKM2 activator inactive, Six1-Eya2 inh inactive and RORg inh inconclusive.
Cc1ccc(F)cc1NC(=O)C1CC(=O)N(Cc2ccccc2)C1 (stereo not drawn) was read as CtBP-E1A inh inactive and Six1-Eya2 inh inactive.
Screening COc1cc(C(=O)O/N=C2/C=CC(=O)C(C)=C2C)cc(OC)c1OC returned VP16 counter 4.5µM, CtBP-E1A inh inactive, PKM2 activator inactive, Six1-Eya2 inh inactive and RORg inh 3.5µM.
`CC1CCCCCCC1OC(=O)c1ccccc1C(=O)O` (stereo not drawn) gave CtBP-E1A inh inactive and Six1-Eya2 inh inactive.
COc1ccccc1-c1cc2c(c3c1ccn3C)C1CCC2C1 (stereo not drawn) was read as CtBP-E1A inh inactive and Six1-Eya2 inh inactive.
Screening CCOc1ccc(OCC(=O)Nc2cc(Cl)ccc2-n2cncn2)cc1 returned CtBP-E1A inh inactive and Six1-Eya2 inh inactive.
COc1ccc(CNC(=S)Nc2ccccc2F)cc1 was read as VP16 counter 18µM, CtBP-E1A inh inactive, PKM2 activator inactive[11.5 µM], Six1-Eya2 inh inactive and RORg inh inconclusive.
CNc1ncc(Cc2ccccc2)s1 was read as VP16 counter inactive, CtBP-E1A inh inactive, PKM2 activator inactive, Six1-Eya2 inh inactive and RORg inh 8.91µM.
`CCCOC(=S)Nc1ccccc1` gave VP16 counter inactive, CtBP-E1A inh inactive, PKM2 activator inactive, Six1-Eya2 inh inactive and RORg inh 11µM.
COc1cc([N+](=O)[O-])cc(/C=N/NC(=O)Cn2cncn2)c1O was read as VP16 counter inactive, PKM2 activator inconclusive, Six1-Eya2 inh -90 and RORg inh inconclusive.
For C[C@H](CO)N1C[C@H](C)[C@@H](CN(C)S(=O)(=O)c2cccs2)Oc2ccc(NS(=O)(=O)c3ccc(F)cc3)cc2C1=O the results were CtBP-E1A inh inactive and Six1-Eya2 inh inactive.
For CC1=C/C(=N\NC(=S)Nc2cccnc2)CC(C)(C)C1 the results were VP16 counter 3.2µM, CtBP-E1A inh inactive, PKM2 activator inactive, Six1-Eya2 inh inactive and RORg inh 1.8µM.
For COC(=O)c1ccc(C(=O)NC(=S)Nc2nc3c(s2)CCCC3)cc1 the results were VP16 counter 7.1µM, CtBP-E1A inh inactive, PKM2 activator inactive, Six1-Eya2 inh inactive and RORg inh 2.2µM.
Screening FC(F)Sc1ccc(NC(=S)NCc2ccccc2)cc1 returned VP16 counter inconclusive, CtBP-E1A inh inactive, PKM2 activator inactive, Six1-Eya2 inh inactive and RORg inh 11µM.
For Cc1c(NC(=O)COC(=O)Cc2ccc(F)cc2)c(=O)n(-c2ccccc2)n1C the results were CtBP-E1A inh inactive and Six1-Eya2 inh inactive.
For CC(=O)OC1C=C[C@@H](OC(C)=O)C1 (stereo partly drawn) the results were VP16 counter inactive and RORg inh inactive.
For Cc1cc(-c2ccc(N=Nc3c(S(=O)(=O)O)cc4cc(S(=O)(=O)O)cc(N)c4c3O)c(C)c2)ccc1N=Nc1c(S(=O)(=O)O)cc2cc(S(=O)(=O)O)cc(N)c2c1O the results were VP16 counter 13µM and RORg inh 14µM.
For CCOC(=O)CSc1nnc(NC(=O)c2cccc([N+](=O)[O-])c2C)s1 the results were VP16 counter inactive, CtBP-E1A inh inactive, PKM2 activator inactive, Six1-Eya2 inh inactive and RORg inh inactive.
`S=C(Nc1ccccn1)c1ccccn1` gave VP16 counter 3.16µM, CtBP-E1A inh -88.8, PKM2 activator inactive, Six1-Eya2 inh -91.7 and RORg inh 7.08µM.

Screening results deposited in PubChem BioAssay by National Center for Advancing Translational Sciences (NCATS).
